Source: PubChem BioAssay
Compounds with a hit are over-represented: about 1.5% of the library has one in this group of screens.
PI5P4Ka inh: blocks human PI5P4K alpha kinase activity. 1.2% of 330,000 active. PI5P4Kalpha enzyme, ADP-Glo luminescence, 60 min; stronger effect = lower value. max response, %. P48426; active = max response of -50% or lower; inconclusive = between -30% and -50%; inactive = -30% or higher; also: value at the top dose of about 77 µM
Target sequence (P48426 whole entry, looked up): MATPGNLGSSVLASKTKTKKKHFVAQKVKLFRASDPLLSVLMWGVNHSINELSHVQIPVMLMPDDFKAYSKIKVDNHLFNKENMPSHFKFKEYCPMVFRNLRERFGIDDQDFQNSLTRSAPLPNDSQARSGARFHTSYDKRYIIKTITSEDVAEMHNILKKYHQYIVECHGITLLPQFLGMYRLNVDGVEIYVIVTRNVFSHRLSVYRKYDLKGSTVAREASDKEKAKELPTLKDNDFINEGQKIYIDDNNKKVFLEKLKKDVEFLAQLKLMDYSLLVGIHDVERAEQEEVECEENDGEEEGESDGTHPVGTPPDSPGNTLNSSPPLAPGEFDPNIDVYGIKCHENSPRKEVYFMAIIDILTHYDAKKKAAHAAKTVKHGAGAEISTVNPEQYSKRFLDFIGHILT
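Human PI5P4Kalpha with substrate in 0.038 M HEPES pH 7.4, 0.28 mM EGTA, 0.1% CHAPS, 5% DMSO; reaction started with 5 microM ATP (final), 60 min at room temperature. ADP formed read by ADP-Glo luminescence.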
BLM helicase inh: blocks DNA unwinding by human BLM helicase. P54132. AID 2528. recombinant BLM DNA unwinding, fluorescence dequenching. 0.2% of 350,000 active. Potency, µM (titrated, usually from 56.1 µM), for the others: at the top dose activity change, negative = inhibition, hits mostly inhibitors;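 also: potency is read from the fitted curve at half-maximal effect; plate controls were vehicle for no effect and no enzyme for full effect; nearly all actives have a fitted effect of over 35% in size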
APE1 inh-1: blocks human APE1 abasic DNA cleavage. P27695. recombinant APE1, TAMRA/BHQ-2 abasic DNA cleavage fluorescence. Potency, µM (doses to about 65.8 µM), for inactives: at the top dose activity change, negative = inhibition, usual class: inhibitors. 0.35% of 350,000 active. AID 2517;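 also: potency is read from the fitted curve at half-maximal effect; plate controls were vehicle for no effect and reference inhibitor for full effect; nearly all actives have a fitted effect of over 55% in size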
Target sequence (P27695 whole entry, looked up): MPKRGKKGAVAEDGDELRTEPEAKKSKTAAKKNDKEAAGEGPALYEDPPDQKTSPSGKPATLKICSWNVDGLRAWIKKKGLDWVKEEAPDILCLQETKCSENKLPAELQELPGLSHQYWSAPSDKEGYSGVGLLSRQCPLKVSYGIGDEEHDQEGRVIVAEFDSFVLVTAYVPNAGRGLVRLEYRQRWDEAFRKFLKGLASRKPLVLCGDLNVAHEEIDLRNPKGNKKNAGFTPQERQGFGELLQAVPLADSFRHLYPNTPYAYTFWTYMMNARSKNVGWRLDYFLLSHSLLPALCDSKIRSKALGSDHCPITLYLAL
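Readout is kinetic fluorescence (ex 525, em 598 nm) from cleavage of 50 nM TAMRA/BHQ-2 THF abasic duplex by 0.75 nM APE1, compound added 15 min beforehand at RT.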
RECQ1 helicase: inhibitors of human RECQ1 DNA helicase; P46063; RECQ1 DNA unwinding, red fluorescence kinetic read; Potency, µM (titrated, usually from 57.3 µM), for the others: at the highest dose activity, negative = inhibition, actives largely listed as inhibitors; 0.54% of 240,000 active;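 also: potency is read from the fitted curve at half-maximal effect; plate controls were vehicle for no effect and no enzyme for full effect; nearly all actives have a fitted effect of over 30% in size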
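50 nM RECQ1T1 preincubated 15 min with compound in Tris pH 8.0 buffer with MgCl2, DTT, Tween-20 and 2.5 ug/ml poly(dI-dC); started with 200 nM TAMRA/BHQ-2 forked duplex and 2 mM ATP. Unwinding read as fluorescence (525/598 nm), two reads 2 h apart.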
FEN1 inh: inhibitors of human flap endonuclease 1 | Recombinant FEN1 flap cleavage, fluorescence, 15 min | 0.35% of 390,000 active | Potency, µM (top dose mostly 114 µM), without a hit: at the highest dose activity change, negative = inhibition, most hits filed as inhibitors; also: potency is read from the fitted curve at half-maximal effect; nearly all actives have a fitted effect of over 65% in size
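Reaction started by adding substrate (50 nM final) to 10 nM enzyme after 15 min room-temperature compound preincubation. Reads at 0 and 15 min, with data normalized and fitted to a four-parameter Hill equation.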
GCN5L2 inh: GCN5L2 (KAT2A) acetyltransferase inhibition; AID 504327; Potency, µM (titrated, usually from 58.9 µM), for the others: at the top dose activity change, negative = inhibition, most hits filed as inhibitors; 0.21% of 390,000 active; GCN5L2 HAT assay, ThioGlo1 CoA-SH fluorescence; Q92830; also: potency is read from the fitted curve at half-maximal effect
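Fluorescence readout, Ex340nm/Em540nm: ThioGlo1 (50uM final) reacts with free CoA thiol released as 20nM GCN5L2 acetylates H3(1-25) peptide (75uM) using acetyl-CoA (70uM). Compound and enzyme sat 15 min beforehand; 20 min room-temperature reaction.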
DNA dye displace: DNA dye displacement counter-screen activity; Potency, µM (top dose mostly 28.5 µM), inactives show top-dose activity change, negative = inhibition, most hits filed as inhibitors; AID 2564; 7% of 480 active; shares compounds with APE1 inh-1; DNA fluorescent dye displacement counterscreen, fluorescence;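 also: loss of thiazole orange fluorescence as the dye is displaced from duplex DNA; potency is read from the fitted curve at half-maximal effect; 0% = ThO with dsDNA and no compound and -100% = ThO without dsDNA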
Endo IV inh: counter-screen for APE1 inhibitors: inhibitors of E. coli endonuclease IV | E. coli Endo IV, fluorogenic AP-site DNA cleavage | 4% of 560 active | shares compounds with APE1 inh-1 | Potency, µM (series often up to 27.1 µM), for the others: at the highest dose activity change, negative = inhibition, most hits filed as inhibitors;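 also: potency is read from the fitted curve at half-maximal effect; plate controls were uninhibited enzyme wells for no effect and no enzyme buffer wells for full effect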
APE1 inh-2: APE1 (human) endonuclease inhibition, confirmation | shares compounds with APE1 inh-1 | purified APE1, fluorogenic abasic-site DNA cleavage | Potency, µM (doses to about 57.1 µM), inactives show at the top dose activity change, negative = inhibition, hits mostly inhibitors | 44% of 750 active | AID 2572; also: potency is read from the fitted curve at half-maximal effect; nearly all actives have a fitted effect of over 30% in size
APE1 FP: displaces DNA from human APE1 in FP assay; APE1 binding to TAMRA-labelled double-stranded DNA, fluorescence polarization displacement; Potency, µM (series often up to 28.5 µM), without a hit: top-dose activity, negative = inhibition, actives largely listed as inhibitors; shares compounds with APE1 inh-1; 7% of 480 active; also: potency is read from the fitted curve at half-maximal effect
An asterisk follows results filed as active; ! = a repeat was not active; [ ] = remark or other dose. Unless noted, calls follow the shape of the dose curve; as a rule, active = well fitted curve in the direction sought with a large enough effect; inconclusive = small, poorly fitted or top-dose-only effect, or another doubt; inactive = no such curve, though single readings can be large; an effect the other way counts as inactive or inconclusive. Unless noted, % is scaled to controls: 0 for no effect and ±100 for the full control effect.

`O=C(O)c1ccc(-c2ccc(/C=C3\NC(=O)N(Cc4ccc(Cl)cc4)C3=O)o2)cc1Cl` gave PI5P4Ka inh -69*, BLM helicase inh 30%, APE1 inh-1 inconclusive, RECQ1 helicase inconclusive, FEN1 inh 28µM*, GCN5L2 inh -16% and APE1 inh-2 16µM*.
For CC(=O)Oc1cc2cccc(OC(C)=O)c(=O)c2c(OC(C)=O)c1OC(C)=O the results were PI5P4Ka inh -89*, BLM helicase inh inconclusive, APE1 inh-1 0.45µM*, RECQ1 helicase 3.2µM*, FEN1 inh 1.1µM*, GCN5L2 inh 0%, DNA dye displace 1%, Endo IV inh 47%, APE1 inh-2 6.3µM* and APE1 FP -1%.
For Nc1c(Br)cc(Br)c2c1C(=O)c1c(cccc1S(=O)(=O)O)C2=O the results were PI5P4Ka inh -57* and FEN1 inh inconclusive.
`O=C1C2C3C=CC([C@@H]2C(=O)N1c1nccs1)C31CC1` (stereo partly drawn) gave PI5P4Ka inh 4, BLM helicase inh 1%, APE1 inh-1 0%, RECQ1 helicase -5%, FEN1 inh 8% and GCN5L2 inh -6%.
CC(C)C(C(=O)O)N1C(=O)/C(=C/C=C/c2ccco2)SC1=S (stereo not drawn) was read as PI5P4Ka inh -94*, BLM helicase inh inconclusive, APE1 inh-1 1.6µM*, RECQ1 helicase inconclusive, FEN1 inh 18µM*, GCN5L2 inh inconclusive, DNA dye displace 4%, Endo IV inh 22%, APE1 inh-2 2.5µM* and APE1 FP -61%.
Screening O=C1c2ccc(O)c(O)c2C(=O)c2c(O)ccc(O)c21 returned BLM helicase inh -27%, APE1 inh-1 3.2µM*, RECQ1 helicase 32µM*, GCN5L2 inh inconclusive, Endo IV inh 14µM* and APE1 inh-2 4µM*.
`Cn1nnnc1SCC1=C(C(=O)O)N2C(=O)[C@@H](NC(=O)[C@H](O)c3ccccc3)[C@H]2SC1` gave PI5P4Ka inh inconclusive, BLM helicase inh 38%, APE1 inh-1 inconclusive, RECQ1 helicase 8%, FEN1 inh inconclusive, GCN5L2 inh -11% and APE1 inh-2 40µM*.
Screening O=C1CC(c2ccc(O)c(O)c2)Oc2cc(O)cc(O)c21 (stereo not drawn) returned PI5P4Ka inh -27, BLM helicase inh 4%, APE1 inh-1 13µM*, RECQ1 helicase inconclusive, FEN1 inh inconclusive, GCN5L2 inh -1%, DNA dye displace -8%, Endo IV inh 30%, APE1 inh-2 inconclusive and APE1 FP 6%.
COc1cc(/C=C2/NC(=O)NC2=O)cc(Br)c1OCc1ccc(C(=O)O)cc1 was read as PI5P4Ka inh 8, BLM helicase inh -18%, APE1 inh-1 inconclusive, RECQ1 helicase -1%, FEN1 inh -21%, GCN5L2 inh -12% and APE1 inh-2 inconclusive.
For CCCn1c(SCC(=O)N2CCCc3ccccc32)nc2c1c(=O)n(C)c(=O)n2C the results were BLM helicase inh 2%, APE1 inh-1 -8%, RECQ1 helicase inactive, FEN1 inh 1% and GCN5L2 inh 4%.
For Cc1nc2nc(-c3ccccc3)cc(=O)n2[nH]1 the results were BLM helicase inh 2%, APE1 inh-1 0%, RECQ1 helicase -1%, FEN1 inh 2% and GCN5L2 inh -7%.
For N#Cc1c(-c2ccc(Br)cc2)no[n+]1[O-] the results were APE1 inh-1 0%.
`COc1ccc(C(CC(=O)N2CCN(c3ccccc3)CC2)c2c(OC)cc(OC)c3c(-c4ccccc4)cc(=O)oc23)cc1` (stereo not drawn) gave BLM helicase inh 2%, APE1 inh-1 inconclusive, RECQ1 helicase inconclusive, GCN5L2 inh -24%, DNA dye displace 52%, Endo IV inh inconclusive, APE1 inh-2 5.6µM* and APE1 FP 8%.
For CC(=O)Cn1cnc2c(sc3nc(C)cc(C)c32)c1=O the results were PI5P4Ka inh -8, BLM helicase inh 4%, APE1 inh-1 -1%, RECQ1 helicase -3%, FEN1 inh 13% and GCN5L2 inh 1%.
CC(C)[N+](C)(CCOC(=O)C1c2ccccc2Oc2ccccc21)C(C)C was read as PI5P4Ka inh -12, BLM helicase inh 10%, APE1 inh-1 8.9µM*!, RECQ1 helicase inconclusive, FEN1 inh -7%, GCN5L2 inh -10%, Endo IV inh -7%[57.1 µM] and APE1 inh-2 -34%.
COCCn1c(C)cc(C(=O)CSc2n[nH]c(N)n2)c1C was read as PI5P4Ka inh -10, BLM helicase inh -14%, APE1 inh-1 32µM*, RECQ1 helicase -23%, FEN1 inh -1%, GCN5L2 inh -18%, DNA dye displace -1%, Endo IV inh 8%, APE1 inh-2 -7%[24.4 µM] and APE1 FP -1%.
COc1ccc(C(=O)Oc2ccc(/C=N/NC(=O)c3ccccc3OC)cc2[N+](=O)[O-])cc1 was read as PI5P4Ka inh -1, BLM helicase inh 0%, APE1 inh-1 1%, RECQ1 helicase 2%, FEN1 inh 5% and GCN5L2 inh 0%.
CCCCCCCCN1[C@@H](CC(C)=O)c2ccc(/C=C/C(C)=O)cc2S1(=O)=O was read as FEN1 inh 1%.
